Source: PubChem
This is a sample that favours compounds with a hit; in the whole collection about 2.4% have one here.
D2 ag-1: activates the human D2 dopamine receptor; HEK293 T-REx D2 cells, calcium flux agonist mode; activation, % at 2 µM; actives 0.53% (n = 340,000);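 active means activation over 3 SD above normal in the single-dose calcium agonist read, cut at about 30% in these data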; further: 0% is about no effect
Target sequence (P14416 whole entry, looked up): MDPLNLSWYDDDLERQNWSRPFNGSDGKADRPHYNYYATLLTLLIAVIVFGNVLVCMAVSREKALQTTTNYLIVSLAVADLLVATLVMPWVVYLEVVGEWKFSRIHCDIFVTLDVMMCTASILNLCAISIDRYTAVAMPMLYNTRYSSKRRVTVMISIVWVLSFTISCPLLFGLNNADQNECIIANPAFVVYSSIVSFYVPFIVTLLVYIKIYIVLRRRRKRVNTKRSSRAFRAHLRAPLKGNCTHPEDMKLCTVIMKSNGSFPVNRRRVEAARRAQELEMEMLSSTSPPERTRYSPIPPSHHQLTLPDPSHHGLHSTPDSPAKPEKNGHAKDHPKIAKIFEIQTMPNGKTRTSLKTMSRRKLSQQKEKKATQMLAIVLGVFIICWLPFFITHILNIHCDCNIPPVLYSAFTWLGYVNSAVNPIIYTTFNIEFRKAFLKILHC
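In this primary screen, compounds producing a positive calcium signal within 180 s of addition to tetracycline-induced, force-coupled HEK293 Trex D2 cells are flagged; cells are dye-loaded with a no-wash calcium kit beforehand.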
D2 PAM-1: D2 dopamine receptor (human) potentiation. P14416. AID 485347. actives 0.34% (n = 340,000). HEK293 T-REx D2, calcium flux, EC20 dopamine potentiation. potentiation, % at 10 µM;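 active means potentiation over 3 SD above the plate norm, cut at about 30% in these data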; further: 0% is about no effect
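Tetracycline-induced Hek293 Trex D2 cells, force-coupled to calcium, loaded with no-wash calcium dye. Compound added with 180 s kinetic read for agonism, then EC20 dopamine and a further 180 s read for potentiation.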
B2AR arrestin: agonists driving beta-arrestin recruitment to human beta2-adrenergic receptor; P07550; beta-arrestin recruitment to beta2AR, cell-based reporter; Potency, µM (highest dose often 46.1 µM), inactives show at the highest dose activation, actives largely listed as activators; actives 0.02% (n = 330,000); active means well fitted activation curve with a large enough effect;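 further: potency means the concentration at half of the fitted maximal effect; 0% = DMSO controls and full agonism = EC100 isoproterenol or metaproterenol; nearly all actives have a fitted effect of over 65% in size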
D2 PAM-2: human D2 receptor positive allosteric modulation | P14416 | DiscoveRx D2 beta-arrestin cells, luminescence, 90 min; 100% = 57 uM dopamine signal | potentiation, % (no concentration beside the values) | actives 0.23% (n = 360,000) | AID 624464; in the data active means potentiation above about 50%
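D2 cells co-treated with compound plus 50 nM dopamine (EC20) for 90 min at 37 deg C to detect potentiation. Beta-arrestin recruitment was read as enzyme-fragment luminescence after 1 h at ambient temperature. Full response was set by 57 uM dopamine.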
D2 ag-2: agonists of human D2 dopamine receptor (beta-arrestin). P14416. DiscoveRx PathHunter D2 beta-arrestin, luminescence, 90 min; 100% = 57 uM dopamine signal. activation, % (concentration not given with the values). actives 0.084% (n = 360,000); in the data active means activation above about 40%
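Agonist mode: compounds alone added to overnight-plated D2 PathHunter cells for 90 min at 37 C, with 57 uM final dopamine (EC100) defining full response. Beta-arrestin recruitment detected by chemiluminescent reagent, read after 1 h at ambient temperature.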
D2 antag: antagonists of human D2 dopamine receptor. inhibition, % at 10 µM. HEK293 TREx D2 cells, calcium flux, dopamine EC80. actives 2% (n = 340,000). P14416. AID 485344; in the data active means inhibition above about 30%; inactive means below that, where a call was filed; further: 0% is about no effect
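Calcium flux kinetic readout in an inducible HEK293 TREx D2 line plated overnight at 30 C. After 180 s compound exposure, an EC80 dopamine challenge follows with another 180 s kinetic read to detect antagonism.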
* = called active by the depositor; x = no result shown.

SMILES | D2 ag-1 | D2 PAM-1 | B2AR arrestin | D2 PAM-2 | D2 ag-2 | D2 antag
Cc1ccc(-n2c(O)c(/C=N/Nc3ccc(S(=O)(=O)N4CCOCC4)cc3[N+](=O)[O-])c3ccccc3c2=O)c(C)c1 | 0 | 7 | -3% | -8 | -3 | -6
Cc1ccc2c(c1)C(C)CC(C)(C)N2C(=O)CN1CCN(C)CC1 (stereo not drawn) | -1 | -20 | -1% | -31 | -5 | 36*
O=C(O)/C=C/C(=O)NCc1ccccn1 | 1 | -3 | 0% | 8 | -2 | 17
O=C(Cc1ccc([N+](=O)[O-])cc1)N1CCN(c2ccc([N+](=O)[O-])cc2)CC1 | -2 | 13 | 0% | 2 | 6 | -1
CCOC1=CC(=O)OC(c2ccccc2)C1 (stereo not drawn) | x | x | x | -5 | -2 | x
CCC(=O)NNc1nc2c(F)cccc2s1 | 1 | -2 | 0% | -7 | 1 | -4
CCN(c1ccccc1)S(=O)(=O)c1ccc(Cl)c(C(=O)NCC2CCCO2)c1 (stereo not drawn) | 0 | 31* | 0% | -4 | 1 | 6
CN(CC(=O)c1c(N)n(C)c(=O)n(C)c1=O)c1ccccc1 | 2 | -4 | 0% | 0 | 5 | -12
O=C(c1cc2ccccc2[nH]1)N(Cc1cccnc1)CC1CCCN(C2CCCCC2)C1 (stereo not drawn) | 0 | -12 | 0% | -26 | 0 | 39*
Cc1ccc(CC(=O)Nc2nncs2)cc1 | 0 | 0 | -1% | 4 | 0 | 47*
COc1ccc(CC(=O)Nc2ccc(-c3noc(-c4cc(OC)c(OC)c(OC)c4)n3)cc2)cc1 | 0 | 42* | 0% | -16 | 3 | -25
CCS(=O)(=O)c1ccc2oc(Nc3ccc(OC)cc3)nc2c1 | -1 | -3 | 0% | 4 | -4 | 34*
Cc1ccc2cc(CN(CC3CCCO3)C(=S)NCc3ccco3)c(=O)[nH]c2c1C (stereo not drawn) | -1 | 5 | -1% | -5 | -11 | 33*
N=c1c(C(=O)NCC2CCCO2)cc2c(=O)n3ccccc3nc2n1Cc1ccc(Cl)cc1 (stereo not drawn) | 0 | -15 | 0% | -17 | -3 | 55*
CCc1cc2c(=O)oc(-c3ccc(Br)cc3)nc2s1 | -1 | 11 | -1% | -6 | -3 | 33*
CCOc1cccc(OCCOCCN(C)Cc2ccccc2)c1 | 0 | -38 | 0% | -30 | -3 | 30*
O=C(NCCS(=O)(=O)N1CCN(c2cccc(Cl)c2)CC1)C1CCCC1 | 0 | -2 | 0% | -21 | -3 | -3
CCOC(=O)N=S(N)(=O)c1ccccc1 (stereo not drawn) | 0 | -6 | x | -5 | -1 | 0
COCCCn1c(=O)c2sccc2n(Cc2cccc(F)c2)c1=O | -2 | -7 | 0% | -2 | -3 | -19
CC(C)OP(=O)(OC(C)C)C(Nc1ccc(C(=O)O)cc1)c1ccccc1 (stereo not drawn) | 1 | 30* | 0% | -7 | -7 | -4
O=C(NC1CCCC1)C(c1ccc(Cl)cc1)N1CCOCC1 (stereo not drawn) | -1 | -3 | 0% | -6 | -6 | 32*
COc1ccc(N(CC(=O)Nc2cc(C)cc(C)c2)S(=O)(=O)c2ccccc2[N+](=O)[O-])c(OC)c1 | 0 | 9 | -1% | -4 | 1 | 53*
Cc1oc(-c2ccccc2F)nc1CS(=O)(=O)CC(=O)NCCCN1CC(C)CC(C)C1 (stereo not drawn) | -1 | -4 | 0% | -31 | -7 | 48*
CC(=O)N1CCN(C(=S)NC(=O)C23CC4CC(CC(C4)C2)C3)CC1 | 0 | 34* | 0% | -13 | -1 | -3
O=C(Oc1ccc(Cl)c2ccccc12)N1CCCCC1 | -1 | -2 | 0% | -14 | -2 | 56*
SMILES | D2 ag-1 | D2 PAM-1 | B2AR arrestin | D2 PAM-2 | D2 ag-2 | D2 antag
Cc1cc(C(=O)Nn2cnnc2)ccc1[N+](=O)[O-] | 0 | 9 | 0% | -11 | 2 | -16
COc1cccc(CC(=O)N2CCC(n3nccc3NC(=O)C3CC3)CC2)c1 | 1 | 4 | 0% | -12 | -2 | -8
O=C(CSc1nncn2c1cc1sccc12)Nc1ccccc1C(F)(F)F | -1 | -4 | x | x | x | x
Cc1cccc(C)c1OCc1cc(=O)n2c(-c3ccccc3)csc2n1 | 0 | x | x | x | x | x
O=C(NCCC1CC1(Cl)Cl)c1ccc([N+](=O)[O-])cc1 (stereo not drawn) | 2 | -4 | -1% | 2 | 2 | 20
Cc1ccc(NC(=O)CSc2nc(N)c(-c3ccccc3)c(=O)[nH]2)cc1Cl | 0 | -9 | -1% | -13 | -4 | -10
CCNCc1nc2cc(OC)c(OC)cc2c(=O)[nH]1 | 1 | 1 | 0% | -10 | 0 | 33*
O=C(COc1ccccc1)Nc1nnc2n1CCS2 | 0 | 5 | x | x | x | x
Cn1c(Cn2c(=O)sc3ccccc32)nnc1SCC(=O)NCc1ccccc1Cl | 0 | 1 | -1% | -3 | -3 | 23
CCOC(=O)c1ccc(NC(=S)NNC(C)(C)C)cc1 | 0 | 10 | 22µM* | -4 | 0 | -4
CC(C)c1ccc(NC(=O)CSc2n[nH]c(=O)n2-c2cccnc2)cc1 | 0 | 5 | 1% | -3 | 2 | 31*
CC(Oc1cc2oc(=O)c3c(c2cc1Cl)CCC3)C(=O)NCc1ccncc1 (stereo not drawn) | 2 | 9 | 0% | -6 | 0 | -14
CC(C)CCNC(=O)C1CC(c2ccccc2[N+](=O)[O-])=NO1 (stereo not drawn) | x | x | x | -3 | -1 | x
Cc1ccc(C(=O)NCc2ccccc2F)cc1S(=O)(=O)N1CCCC1 | 1 | 12 | 0% | -10 | 2 | -30
CCc1cccc(CC)c1-n1c(SCC(=O)N2CCc3ccccc32)nc(O)cc1=O | x | x | 0% | 0 | 3 | x
Cc1ccc(S(=O)(=O)CC(=O)Nc2ccc(F)c(F)c2F)cc1 | 1 | 2 | 0% | -8 | 2 | -2
Cc1ccc(S(=O)(=O)N(C)C)cc1NC(=S)Nc1ccc2[nH]c(=O)[nH]c2c1 | 1 | -14 | 0% | -24 | -2 | 49*
O=C1c2ccccc2C(=O)N1CC1c2ccccc2CCN1S(=O)(=O)c1cnc[nH]1 (stereo not drawn) | 1 | -4 | 0% | 21 | 1 | 46*
CCCNc1nc2nc3ccccn3c(=O)c2cc1C(=O)NCCN1CCOCC1 | -1 | 7 | 0% | -7 | 0 | -5
COc1ccc(NC(=O)c2ccccc2N(Cc2ccccc2)S(C)(=O)=O)cc1 | 3 | -8 | 0% | -11 | -4 | 0
COc1cccc(C2/C(=C(\O)c3ccc4c(c3)OCCO4)C(=O)C(=O)N2Cc2cccnc2)c1 (stereo not drawn) | 0 | -10 | 0% | -5 | -3 | 31*
COc1cc(/C=C(/C#N)c2nc3ccccc3[nH]2)ccc1OCC(=O)Nc1ccccc1C(C)C | 2 | -6 | 0% | 0 | 1 | 32*
O=C1c2cccc([N+](=O)[O-])c2C(=O)N1CCO | 1 | 40* | 0% | -1 | -1 | 6
